This passage reports growth inhibition results from PubChem BioAssay (NCI).

About 79,000 compounds went through this panel and 15% of them were active in at least one assay; those are over-represented in the sample as a whole. A number with no mark means an inactive call. Rule as the data show it: active = growth inhibition above about 70%; inactive = the rest.

The experiment in a line: NCI Yeast Anticancer Drug Screen. Data for the rad18 strain (AID 177). As to conditions: S. cerevisiae rad18 mutant growth inhibition; at 1.2 µM; stronger effect = higher value. In outline: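 Vehicle-treated cultures served as the baseline for scoring compound-induced growth inhibition in DNA-repair-mutant yeast.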
In the case of `O=[N+]([O-])c1cc[n+]([O-])cc1`, the growth inhibition was -2%.

Take `COC(=O)CC1(O)C(/C=C/c2ccccc2)C(C(=O)OC)C(=O)C(C(=O)OC)C1C(=O)OC` (stereo unspecified): the growth inhibition was 0%.

Regarding `CC(C)(C)c1ccc(NS(=O)(=O)c2ccc(N)cc2)cc1`, the growth inhibition is 3%.

Turning to `CCN(CC)CCNc1ccc([N+](=O)[O-])c2nc3ccccc3c(N)c12`, the growth inhibition is -6%.

Consider `CCCCN(CCCC)C(=O)/C=C/c1ccccc1`, for which the growth inhibition is -6%.

`O=c1[nH]c(-c2ccccc2)nc2c1sc1nc3ccccc3n12`: the growth inhibition is -35%.

With `Cc1ccc(S/C(=C\C(=O)O)c2ccccc2)cc1`, the growth inhibition was -4%.

On to `Cc1cc(S(=O)(=O)Nc2nnc3cnc4ccccc4n23)c(S)cc1Cl`, for which the growth inhibition is -6%.

Turning to `O=C(/C=C/c1cc(Cl)cc(Cl)c1O)c1cccc(O)c1`, the growth inhibition was 14%.

Regarding `NC1CCCCC1N.Nc1c(N=Nc2ccc(-c3ccc(N=Nc4cc(S(=O)(=O)[O-])c5ccccc5c4N)cc3)cc2)cc(S(=O)(=O)[O-])c2ccccc12.[OH3+].[OH3+].[Pt+4]`, the growth inhibition was 1%.

Turning to `COC(=O)CCC(NC(=S)N/N=C(\C)c1ccccn1)C(=O)OC` (stereo unspecified), the growth inhibition is -16%.

For `COc1cc(C2SCC(=O)N2c2ccc(-c3ccc(-n4c(-c5ccccc5)nc5ccccc5c4=O)cc3)cc2)ccc1O` (stereo unspecified), the growth inhibition was -3%.

With `Cc1c(C(C)C)cc(OCCO)cc1C(C)C`, the growth inhibition is -4%.

With `C=C(Cl)COC(=O)Nc1cccc(Cl)c1`, the growth inhibition was -1%.

As to `COc1c(O)c(C=O)c(Br)c(C=O)c1O`, the growth inhibition is 0%.

Take `O=[N+]([O-])c1cc(Cl)cnc1Br`: the growth inhibition is 6%.
